The structures appear in SMILES notation. Records with an inconclusive call do not appear. Active and inactive are the calls of the source. The call rests on the fitted dose curve; in most records, active means well fitted inhibition curve with a large enough effect; inconclusive means small, poorly fitted or top-dose-only effect; inactive means flat fitted curve, though single readings scatter.
On the % scale 0 is the no-effect control and ±100 the full control effect.

Sequence of Phospholipid hydroperoxide glutathione peroxidase GPX4 (Homo sapiens) (P36969 whole entry, looked up): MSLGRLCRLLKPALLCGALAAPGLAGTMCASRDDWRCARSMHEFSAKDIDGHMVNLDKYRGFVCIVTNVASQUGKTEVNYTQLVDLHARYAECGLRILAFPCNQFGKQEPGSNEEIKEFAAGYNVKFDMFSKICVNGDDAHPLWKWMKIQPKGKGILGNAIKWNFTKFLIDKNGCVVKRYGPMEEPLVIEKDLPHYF

The experiment deals with Phospholipid hydroperoxide glutathione peroxidase GPX4 (Homo sapiens) (UniProt P36969). Put plainly: Primary qHTS Assay for Inhibitors of Recombinant Selenoprotein Glutathione Peroxidase 4 (GPX4) (AID 1845192). Further: nearly all actives have a fitted effect of over 65% in size. Conditions: recombinant GPX4, GR-coupled NADPH fluorescence, 15 min; series mostly up to 50 µM; activity change, negative = inhibition: at the top concentration. The gist of the method:
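Steps: GPX4 plus compound, 30 min RT; add GR/GSH/NADPH master mix; start with cumene hydroperoxide; read 340/450 nm fluorescence at 0 and 15 min. Finals were 200 nM GPX4, 1 mM GSH, 0.5 mM CHP, 0.5 mM NADPH, 100 nM GR.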
(In general: In qHTS, concentration-response curves come from the screen itself.)
For the molecule `N[C@@]1(C(=O)O)CC[C@@H](C(=O)O)C1`, the “activity change, negative = inhibition” value is -16.6% (inactive). In the case of `CCNC(=O)[C@H]1O[C@@H](n2cnc3c(N)ncnc32)[C@H](O)[C@@H]1O`, the result was inactive. For `CCCCCOc1cc2c(cc1-c1cc(/C=C/C(=O)O)ccc1O)C(C)(C)CCC2(C)C`, the “activity change, negative = inhibition” value is -27.2% (inactive).

In the case of `c1ccc2c(N3CCNCC3)cccc2c1`, the outcome was inactive.

Take `O=C/C=C/c1ccccc1`: the “activity change, negative = inhibition” value was -11% (inactive).

Consider `Cc1c2ccncc2c(C)c2c1[nH]c1ccccc12`, for which the “activity change, negative = inhibition” value was 0.063% (inactive).

Turning to `NCCc1ccc(S(=O)(=O)F)cc1`, the result was inactive. On to `N[C@@H](Cn1oc(=O)[nH]c1=O)C(=O)O`, for which the outcome was inactive. The same measure, in the same setting: next, `C[N+]1(C)CCN(c2ccccc2)CC1`: “inactive”. As for `CCCn1c(=O)c2[nH]c(C3CCCC3)nc2n(CCCOC(=O)c2ccc(S(=O)(=O)F)cc2)c1=O`, the “activity change, negative = inhibition” value was 4.59% (inactive). For the molecule `C[N+](C)(C)CC#CCN1CCCC1=O`, the result was inactive. The same measure, in the same setting: next, `CCCCCCCCCCCCCC(=O)O[C@@H]1[C@@H](C)[C@@]2(O)[C@@H](C=C(CO)C[C@@]3(O)C(=O)C(C)=C[C@@H]23)C2C(C)(C)[C@@]21OC(C)=O` (stereo partly specified): “inactive”. In the case of `C[N+](C)(C)CCOC(=O)CBr`, the “activity change, negative = inhibition” value was 4.71% (inactive). For the molecule `CC1(C(=O)O)C2CCC(O2)C1(C)C(=O)O` (stereo unspecified), the outcome was inactive. On the same count and under the same terms, next, `CNc1ccc2oc(C[C@H]3O[C@@]4(CC[C@H]3C)O[C@H]([C@H](C)C(=O)c3ccc[nH]3)[C@H](C)C[C@H]4C)nc2c1C(=O)O`: “inactive”; `CC(N)c1cccc(Cl)c1Cl` (stereo unspecified): “inactive”.

For the origin of these results see PubChem BioAssay (NCATS).
